Hck Nef HTS: blocks Nef-activated human Hck kinase; inhibition, % at 20 µM; Recombinant Hck-YEEI plus Nef, Z-Lyte FRET kinase assay; 220,000 compounds, 0.68% hits; P08631;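 active = Hck-Nef kinase inhibition above about 50%, limit read from the data; inactive = inhibition below that limit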
LYPLA1 inh: LYPLA1 (human) inhibition in PME1 counter-screen; O75608; recombinant LYPLA1, FP-Rh probe fluorescence polarization; inhibition, % at 5.9 µM; 320,000 compounds, 0.16% hits;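 active = inhibition above the mean of all tested compounds plus 3 SD, set per campaign, cut at about 14% in these data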;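 note: inhibitors block serine hydrolase probe labeling of LYPLA1 so polarization falls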
LYPLA2 inh: blocks human lysophospholipase 2, a PME1 counter-screen; inhibition, % at 5.9 µM; 320,000 compounds, 0.38% hits; recombinant LYPLA2, FP-Rh probe fluorescence polarization;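 active = inhibition above the screen-wide mean plus 3 SD, limit set per campaign, cut at about 26% in these data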
p97 inhibitor: inhibitors of human p97 ATPase; P55072; AID 1481; inhibition, % at 8 µM; recombinant p97 ATPase, Kinase-Glo ATP luminescence, 3 h; 220,000 compounds, 0.42% hits; in the data active = inhibition above about 15%
Rin1 Abl inh: blocks binding of human Rin1 to Abl. inhibition, % at 7.35 µM. P00519+Q13671. AID 588664. 360,000 compounds, 0.4% hits. TR-FRET Rin1/Abl binding, biochemical; in the data active = inhibition above about 5%, passing the limit was not always enough
PREPL inhibitor: inhibits the human prolyl oligopeptidase-like enzyme; Q4J6C6; recombinant PREPL, fluorescence polarization activity-based probe; inhibition, % at 5.96 µM; 320,000 compounds, 0.68% hits; AID 2751; in the data active = inhibition above about 43%
LYPLA1 confirm: counter-screen for PME1 inhibitors: confirmation of human LYPLA1 inhibitors | AID 2233 | 480 compounds, 69% hits | shares compounds with LYPLA1 inh | inhibition, % at 5.9 µM | recombinant LYPLA1, FP-Rh probe fluorescence polarization;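 active = mean inhibition across replicates above the hit cutoff set in the primary screen, cut at about 15% in these data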;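 note: loss of FP-Rh probe labeling of LYPLA1 seen as lower polarization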
A number is an active result. A selection: hits, their analogues and other compounds. The true share with any hit is near 1.7%.

`COc1ccc(S(=O)(=O)N2CCN3CCCC3C2)cc1` (stereo not given) gave LYPLA1 inh inactive, LYPLA2 inh inactive, Rin1 Abl inh inactive and PREPL inhibitor inactive.
`C=CCOc1cccc(C(=O)N2CCC(CCC(=O)NC3CC3)CC2)c1` gave LYPLA1 inh 23, LYPLA2 inh inactive, Rin1 Abl inh inactive, PREPL inhibitor inactive and LYPLA1 confirm inactive.
For Cc1cccc(C)c1NC(=O)COC(=O)c1cccc2c1C(=O)c1ccccc1C2=O the results were Hck Nef HTS inactive, LYPLA1 inh inactive, LYPLA2 inh inactive, p97 inhibitor inactive, Rin1 Abl inh inactive and PREPL inhibitor inactive.
For CCCCN(C)C1=CC2=CC(=C(C#N)C#N)CCC2CC1 (stereo not given) the results were Hck Nef HTS inactive, LYPLA1 inh 32, LYPLA2 inh inactive, p97 inhibitor inactive, Rin1 Abl inh inactive, PREPL inhibitor inactive and LYPLA1 confirm inactive.
`Cc1ccc(N(CC(=O)NCc2ccccc2)C(=O)CCC(=O)Nc2ccccn2)cc1` gave LYPLA1 inh inactive, LYPLA2 inh inactive, Rin1 Abl inh inactive and PREPL inhibitor inactive.
For CC(Sc1nc(N)cc(=O)[nH]1)C(=O)Nc1sc2c(c1C#N)CCCC2 (stereo not given) the results were Hck Nef HTS inactive, LYPLA1 inh 30, LYPLA2 inh inactive, p97 inhibitor inactive, Rin1 Abl inh inactive, PREPL inhibitor inactive and LYPLA1 confirm 39.
Screening Cc1ccc(N(CC(=O)Nc2ccc(C)cn2)S(=O)(=O)c2c(C)nn(C)c2C)cc1 returned Hck Nef HTS inactive, LYPLA1 inh 16, LYPLA2 inh inactive, p97 inhibitor inactive, Rin1 Abl inh inactive, PREPL inhibitor inactive and LYPLA1 confirm inactive.
`COc1ccc(-n2c(C)c([N+](=O)[O-])c3ccc(O)c(CN4CCCCC4)c32)cc1` gave Hck Nef HTS inactive, LYPLA1 inh 54, LYPLA2 inh inactive, p97 inhibitor inactive, Rin1 Abl inh inactive, PREPL inhibitor inactive and LYPLA1 confirm 65.
Screening COc1ccc(C(=O)Oc2cccc(Nc3ncnc4ccccc34)c2)cc1OC returned Hck Nef HTS inactive, LYPLA1 inh 16, LYPLA2 inh inactive, p97 inhibitor inactive, Rin1 Abl inh inactive, PREPL inhibitor inactive and LYPLA1 confirm 15.
Screening Cc1nc(S/C(=C/c2ccc(-c3cc(Cl)ccc3C)o2)C(=O)O)n[nH]1 returned Hck Nef HTS inactive, LYPLA1 inh 26, LYPLA2 inh inactive, p97 inhibitor inactive, Rin1 Abl inh inactive, PREPL inhibitor inactive and LYPLA1 confirm 28.
O=C(Cc1ccccc1)N1CCC(c2nc(-c3ccc(F)cc3)no2)CC1 was read as Hck Nef HTS inactive, LYPLA1 inh 17, LYPLA2 inh inactive, p97 inhibitor inactive, Rin1 Abl inh inactive, PREPL inhibitor inactive and LYPLA1 confirm inactive.
CC(=O)N1CCN(C(=O)COc2ccc(N(C)S(=O)(=O)c3cccs3)cc2)CC1 was read as Hck Nef HTS inactive, LYPLA1 inh 24, LYPLA2 inh inactive, p97 inhibitor inactive, Rin1 Abl inh inactive, PREPL inhibitor inactive and LYPLA1 confirm inactive.
O=C(NCCN1CCOCC1)C1CCCN(S(=O)(=O)c2ccc(F)cc2)C1 (stereo not given) was read as LYPLA1 inh inactive, LYPLA2 inh inactive, Rin1 Abl inh inactive and PREPL inhibitor inactive.
`COc1ccc(C(C(=O)NC(C)(C)C)N(C(=O)CCC(=O)Nc2cc(C)on2)c2ccccc2F)cc1` (stereo not given) gave LYPLA1 inh 15, LYPLA2 inh inactive, Rin1 Abl inh inactive, PREPL inhibitor inactive and LYPLA1 confirm inactive.
Cc1cc(=O)n(-c2ccccc2Cl)[nH]1 was read as Hck Nef HTS inactive, LYPLA1 inh inactive, LYPLA2 inh inactive, p97 inhibitor inactive, Rin1 Abl inh inactive and PREPL inhibitor inactive.
CC1CN(Cc2cc(=O)oc3cc(O)c(Cl)cc23)CC(C)O1 (stereo not given) was read as LYPLA1 inh 16, LYPLA2 inh inactive, Rin1 Abl inh inactive, PREPL inhibitor inactive and LYPLA1 confirm 42.
`CCCCn1c(N)c(N(CCOC)C(=O)c2ccc3c(c2)C(=O)N(c2cc(C)ccc2C)C3=O)c(=O)[nH]c1=O` gave LYPLA1 inh inactive, LYPLA2 inh inactive, Rin1 Abl inh inactive and PREPL inhibitor inactive.
For Cc1cccn2c(=O)c(C(=O)NC3CC(C)CC(C)(C)C3)c(O)nc12 (stereo not given) the results were LYPLA1 inh inactive, LYPLA2 inh inactive, Rin1 Abl inh inactive and PREPL inhibitor inactive.
